The source of these data is ChEMBL document CHEMBL1157539, “Thousands of chemical starting points for antimalarial lead identification” (Nature, 2010).

Where “and” joins values, the source holds several entries; their conditions need not be identical. Equal values may be shown once.

This assay has as its system HepG2. Description: GSK_TCMDC: Percent inhibition of human HepG2 cell line. Test compounds present at 10uM. Format: functional.
By Inhibition is commonly meant the share of the control response that was lost under treatment. A low value points to a weak effect. As to `CCCCCCC(C)(C)c1cc(O)c2c(c1)OC(C)(C)c1ccncc1-2.Cl`, the Inhibition was found to be 4%.
As for `O=C(C=Cc1ccc(F)c(Br)c1)N1CCC(CN2CCC(c3c[nH]c4ccccc34)CC2)CC1`, the figure is 39%; as for `O=C(/C=C/c1ccc(Cl)c(Cl)c1)N1CCC(CN2CCC(c3c[nH]c4cc(C(F)(F)F)ccc34)CC2)CC1`, 6%; as for `Cc1ccc(CC(C)NCC(O)c2cccc(C(F)(F)F)c2)cc1.Cl` (centres undefined), 6%.
As for `CC(C)CNCc1cccc(-c2cccc(CN(C(=O)c3cccs3)C3CCN(Cc4ccccc4)CC3)c2)c1.O=C(O)C(F)(F)F`, the figure is 14%; as for `CC[C@@]1(O)C(=O)OCc2c1cc1n(c2=O)Cc2c-1nc1cc3c(cc1c2CN1CCOCC1)OCO3.O=C(O)C(F)(F)F`, 81%.
`CC(Cc1ccc(OCc2ccc(CCN(C)C)cc2)cc1)NCCc1cccc(Cl)c1` (centres undefined) came in with an Inhibition of 42%.
Next, `C=CCOc1ccccc1CNCC(O)c1cccc(C(F)(F)F)c1` (centres undefined): 10%.
As for `Br.COC(=O)c1ccc(CC(C)NCC(O)c2cccc(OC(F)(F)F)c2)cc1` (centres undefined), the figure is 2%; as for `O=C(NC1CCC(CN2CCC(c3c[nH]c4ccccc34)CC2)CC1)NC12CC3CC(CC(C3)C1)C2` (centres undefined), 37%.
`Cl.N#Cc1c(F)cc(N2CCC(NCC[C@H](N)Cc3ccc(F)c(F)c3)CC2)cc1F`: the Inhibition came to 70%.
As for `O=C(O)C(F)(F)F.OC1(CNCc2ccccc2)CCN(CCc2c[nH]c3ccc(F)cc23)CC1`, the figure is 39%.
Next, `COc1ccc(CC(C)NCC(O)c2cccc(Cl)c2F)cc1` (centres undefined): 3%.
Compound `CNC(=O)c1ccc2[nH]cc(C3CCN(CC4CCC(NC(=O)/C=C/c5ccc(Cl)c(Cl)c5)CC4)CC3)c2c1` (centres undefined) came in with an Inhibition of 0%.
As for `O=C(CCC(=O)c1ccc2c3c(cccc13)CC2)NC1CCC(CN2CCC(c3c[nH]c4ccccc34)CC2)CC1` (centres undefined), the figure is 34%.
Next, `CC(C)(C)c1ccc(Cn2nc(C(=O)N3CCN(C(=O)C4CCCO4)CC3)c3ccccc32)cc1` (centres undefined): 0%; `CC(Cc1ccc(OCc2ccccc2)cc1)NCC(O)c1cccc(Cl)c1` (centres undefined): 50%; `O=C(/C=C/c1ccc2ccccc2c1)NC1CCC(CN2CCC(c3c[nH]c4ccccc34)CC2)CC1` (centres undefined): 28%.
`CN1CC=C(c2c[nH]c3ccc(OC(=O)c4ccccc4)cc23)C1` registered an Inhibition of 12%.
As for `CO/C=C(/C(=O)OC)c1ccccc1Oc1cc(Oc2ccccc2C#N)ncn1` [AZOXYSTROBIN], the figure is 7%; as for `CC[C@H]1CN2CC[C@H]1C[C@H]2[C@H](O)c1cc(-c2ccc(F)cc2)nc2ccc(OC)cc12.Cl`, 34%; as for `Cc1[nH]c2cc(Cl)ccc2c1C1=CCN(CCN2CCOc3c(Br)cccc3C2=O)CC1.Cl`, 1%.
In the case of `Cc1[nH]c2ccccc2c1C1=CCN(CCN2CCOc3c(Br)cccc3C2=O)CC1`, the Inhibition was determined as 15%.
Next, `CCOc1ccc(-c2nc3cc(-c4nc5cc(N6CCN(C)CC6)ccc5[nH]4)ccc3[nH]2)cc1.Cl.O`: 16%; `Cc1cc(CN2CCN(CCOC(c3ccccc3)c3ccccc3)CC2)ccc1O`: 9%; `CCOC(=O)c1c(C)n(C2CCCCC2)c2cc(Br)c(O)cc12`: 1%.
Next, `Cn1c(C2CC3CCC(C2)N3CC2CCC(NC(=O)/C=C/c3ccc(Cl)c(Cl)c3)CC2)nc2ccccc21` (centres undefined): 50%.
As for `O=C(/C=C/c1ccc(Cl)c(Cl)c1)NC1CCC(CN2CCC(c3c[nH]c4ccccc34)C(O)C2)CC1` (centres undefined), the figure is 30%.
In the case of `COc1ccc(C=CC(=O)NC2CCC(CN3CCC(c4c[nH]c5ccccc45)CC3)CC2)cc1` (centres undefined), the Inhibition was 13% and 30%.
As for `CN1C2CCC1c1cc(NC(=O)c3cc(-c4ccc(Cl)cc4)cs3)ccc12.O=C(O)C(F)(F)F` (centres undefined), the figure is 62%.
As for `CCCCCCC(C)c1cc(O)c2c(c1)OC(C)(C)c1ccncc1-2.Cl` (centres undefined), the figure is 0%; as for `O=C(NC1CCC(CN2CCC(c3c[nH]c4ccccc34)CC2)CC1)c1cc(-c2ccccc2)c(C(F)(F)F)s1` (centres undefined), 55%; as for `Br.CNCCc1c(O)ccc2ccccc12`, 6%.
For `COc1cccc(C2(NC[C@@H](O)[C@H](Cc3ccccc3)NC(=O)c3ccccc3)CCCCC2)c1`, the Inhibition is 14%.
As for `CC[C@H]1CN2CC[C@H]1C[C@H]2[C@H](O)c1cc(Cl)nc2ccc(OC)cc12`, the figure is 0%; as for `COC(=O)c1ccc(CC(C)NCC(O)c2cccc(C(F)(F)F)c2)cc1.Cl` (centres undefined), 0%.
Next, `Cc1[nH]c2ccc([N+](=O)[O-])cc2c1C1=CCN(C)CC1`: 6%; `O=C(C=Cc1ccc(-c2ccccc2)cc1)NC1CCC(CN2CCC(c3c[nH]c4ccccc34)CC2)CC1` (centres undefined): 97% and 43%.
Next, `COC(=O)c1ccc(CC(C)NCC(O)c2cccc(C(F)(F)F)c2)c(OC)c1` (centres undefined): 5%.
